PubChem BioAssay (NCATS)
Results filed as inconclusive are left out. Calls of active or inactive are those of the source. Calls come from the whole dose curve; as a rule, active = well fitted inhibition curve with a large enough effect; inconclusive = small, poorly fitted or top-dose-only effect; inactive = flat fitted curve, though single readings scatter.

tested on: Zika virus NS2B-NS3 protease; assay: Primary screen GU AMC qHTS for Zika virus inhibitors (AID 1347154); details: Zika NS2B-NS3 unlinked protease, AMC fluorogenic substrate; series mostly up to 54.1 µM; activity change, negative = inhibition: at the top concentration;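 note: 0% = no-inhibitor control and -100% = no-enzyme control; nearly all actives have a fitted effect of over 70% in size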
Method in brief: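 Fluorogenic AMC-substrate cleavage by noncovalent NS2B-NS3 protease complex (25 nM, pH 8.0 Tris buffer with Tween 20) followed for 15 minutes at room temperature (~20% conversion). Percent inhibition from ex340/em450 signal change, fitted by 4-parameter Hill equation.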

Structure (SMILES)	activity change, negative = inhibition	Potency
Cc1cccc(Cc2cnc[nH]2)c1C	1.44% (inactive)	–
CC[C@]1(O)CC[C@H]2[C@@H]3CCC4=CCCC[C@@H]4[C@H]3CC[C@@]21C	0.0051% (inactive)	–
C[C@@H]1CC[C@H]2[C@@H](C)C(=O)O[C@@H]3O[C@@]4(C)CC[C@@H]1[C@]32OO4	4.78% (inactive)	–
c1ccc2nc(N3CCNCC3)ccc2c1	-15.1% (inactive)	–
CCOP(=S)(OCC)O/N=C(\C#N)c1ccccc1	2.66% (inactive)	–
O=C(CCl)c1ccc(Cl)cc1Cl	0.595% (inactive)	–
Sc1ccccc1Cl	-0.645% (inactive)	–
CC(C)NCC(O)c1ccc(N)c(C#N)c1 (configuration not stated)	–	inactive
CCCN(CCC)CCc1c[nH]c2ccccc12	-1.42% [at 104 µM] (inactive)	–
CC1=C2[C@H]3OC(=O)[C@@H](C)[C@@H]3CC[C@@]2(C)C=CC1=O	2.08% (inactive)	–
COc1ccc2[nH]cc(CCN(C(C)C)C(C)C)c2c1	1.77% [at 104 µM] (inactive)	–
O=C(CBr)Nc1ccc(Cl)cc1C(=O)c1ccccc1F	-6.53% (inactive)	–
C[C@@H]1C[C@@H]([C@H](O)CC2CC(=O)NC(=O)C2)C(=O)[C@@H](C)C1	–	inactive
CN(C)C(=O)Oc1cc(OC(=O)N(C)C)cc(C(O)CNC(C)(C)C)c1 (configuration not stated)	-3.84% (inactive)	–
COc1ccc(CN2CCNCC2)c(OC)c1OC	-1.89% (inactive)	–
CNC(=O)Oc1cccc2ccccc12	-14.3% (inactive)	–
COc1ccc(OC)c(CC(C)N)c1 (configuration not stated)	3.37% [at 104 µM] (inactive)	–
ClCc1cccc(Cl)c1	-0.447% (inactive)	–
CN1C2CCC(C)(C)C1CC(OC(=O)C(O)(c1cccs1)c1cccs1)C2 (configuration not stated)	-6.19% (inactive)	–
COCC(=O)N(c1c(C)cccc1C)C(C)C(=O)OC (configuration not stated)	4.97% (inactive)	–
COc1cc(CC(C)N)cc2c1OCO2 (configuration not stated)	-0.106% [at 104 µM] (inactive)	–
Oc1c(Br)cc(Br)cc1Br	3.71% (inactive)	–
